# Reference: PubChem BioAssay (Tox21)
# “And” between values parts separate entries of the source, which are not always exact repeats. Identical values can stand only once. Inconclusive results are not listed. Where a call stands in place of a potency, no number is given. Values without a mark were called inactive. The source made the active and inactive calls. Calls follow the shape of the dose curve; as a rule, active = well fitted activation curve with a large enough effect in the repeat runs; inconclusive = weak or mixed curves; inactive = no such curve, though single readings can be large or run the other way.
# Target: Nuclear receptor subfamily 1 group I member 3 (Homo sapiens) (UniProt Q14994)
# Sequence (Q14994 whole entry, looked up): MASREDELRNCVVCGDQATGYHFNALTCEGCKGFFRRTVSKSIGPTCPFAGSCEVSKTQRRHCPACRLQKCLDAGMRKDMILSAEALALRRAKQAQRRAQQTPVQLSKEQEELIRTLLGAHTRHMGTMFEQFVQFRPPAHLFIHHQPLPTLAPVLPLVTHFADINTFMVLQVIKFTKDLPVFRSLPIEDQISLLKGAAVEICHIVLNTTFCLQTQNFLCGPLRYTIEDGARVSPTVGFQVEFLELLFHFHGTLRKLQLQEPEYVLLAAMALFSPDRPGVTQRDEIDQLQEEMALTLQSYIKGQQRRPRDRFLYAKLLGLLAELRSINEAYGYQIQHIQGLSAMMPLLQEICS
# Assay: qHTS assay to identify small molecule agonists of the constitutive androstane receptor (CAR) signaling pathway (AID 1224839); also: nearly all actives have a fitted effect of over 15% in size;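 as to activation: HepG2 cells stably carrying human CAR and a CYP2B6 luciferase reporter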
# Conditions: HepG2 hCAR CYP2B6-luciferase, agonist mode, 24 h; series mostly up to 92.4 µM; activation: at the top concentration
# Source text: National Center for Advancing Translational Sciences [NCATS] NIH Chemical Genomics Center [NCGC] U.S. Environmental Protection Agency [EPA] National Institutes of Environmental Health Sciences [NIEHS] National Toxicology Program [NTP] Assay overview: The constitutive androstane receptor (CAR) is a nuclear receptor which regulates multiple drug metabolizing enzymes (DMEs) and transporters. Activating CAR will generally increase the transcription and subsequent translation of CYP2B6 and CYP3A4. These two DMEs represent about 50% of the drug metabolizing potential in the body. […] Recently, there have also been studies performed indicating CARs role in energy metabolism and cancer therapy. Therefore, inducing CARs activity could have a potential effect on diabetes and cancer. Identifying environmental toxins and compounds which modulate CAR, through the use of the Tox21 10K compound collection, will be an important step in determining the toxicity and potential therapeutic effects these factors will have on the human body.
# Assay Protocol Summary: A double-stable (hCAR and CYP2B6-2.2kb) transfected cell line, derived from human hepatoma (HepG2) cells, was utilized for the duration of the quantitative high-throughput screens. The HepG2-CYP2B6-hCAR cells suspended in DMEM culture medium supplemented with 10% FBS, 5 ug/mL blasticidin, 0.5 mg/mL geneticin, 100 U/mL penicillin and 100 ug/mL streptomycin were dispensed at 2500 cells/4 uL/well in 1536-well white solid bottom plates using a Multidrop Combi. After the assay plates were incubated at 37 C/5% CO2 for 4 hrs, 23 nL of compounds at 15 concentrations (from 5-48 columns) or positive control (from 1 to 4 columns) were transferred to the assay plates using a Pintool station. One uL of PK11195, was added using a Flying Reagent Dispenser to generate a final concentration of 0.75 uM PK11195 inside each well. After a 24 hr incubation period at 37 C/5% CO2, four uL of ONE-Glo reagent was added into the assay plates using a Flying Reagent Dispenser. After a 30 min incubation period at room temperature, the luminescence intensity in the assay plates was measured using a ViewLux plate reader.
# Potency is read from the fitted curve at half-maximal effect.
Structure (SMILES),Potency,activation
O=C(O)c1ccccc1Nc1cccc(C(F)(F)F)c1,inactive,
c1cc(-c2ccncc2)ccn1,inactive,
CCCCCCCCCCCO,inactive,
O=C(Nc1ccc(Cl)cc1)Nc1ccc(Cl)c(Cl)c1,3.44 µM (active) and 4.22 µM (active),
COC(=O)C1=C(C)NC(C)=C(C(=O)OCCN(C)Cc2ccccc2)C1c1cccc([N+](=O)[O-])c1 (stereo not given),inactive,
S=C(NC1CCCCC1)NC1CCCCC1,,1.9%
c1ccc2c(c1)c1cccc3ccc4cccc2c4c31,13.6 µM (active) and 27.3 µM (active),
O=[N+]([O-])c1ccc2c(c1)Cc1ccccc1-2,54.4 µM (active),
O=C1OC2(c3cc(Br)c(O)c(Br)c3Oc3c2cc(Br)c(O)c3Br)c2c(Cl)c(Cl)c(Cl)c(Cl)c21,inactive,
O=C(COc1ccc(Cl)cc1)N1CCN(Cc2ccc3c(c2)OCO3)CC1,,2.83% [at 42.5 µM]
C[C@]12CC[C@H]3[C@@H](CCC4=CC(=O)CC[C@@]43C)[C@@H]1CC[C@@H]2C(=O)CO,inactive,
Cn1cnc([N+](=O)[O-])c1Sc1ncnc2nc[nH]c12,inactive,
O=CCCCC=O,inactive,
C=C(C)C1CC=C(C)CC1 (stereo not given),inactive,
CN(C)CCC=C1c2ccccc2CCc2ccccc21,inactive,
CN1C(C(=O)Nc2ccccn2)=C(O)c2ccccc2S1(=O)=O,inactive,
O=C(/C=C/c1ccccc1)OCc1ccccc1,29.8 µM (active),
OC1CCCCCCCCCCC1,inactive,
CC(C)CC(C)(O)C#CC(C)(O)CC(C)C (stereo not given),inactive,
c1ccc2c(c1)Oc1ccccc1S2,inactive,

Structure (SMILES),Potency,activation
CC(C)OC(=O)C(C)(C)Oc1ccc(C(=O)c2ccc(Cl)cc2)cc1,54.5 µM (active) and 26.6 µM (active),
COc1cccc2c1C(=O)c1c(O)c3c(c(O)c1C2=O)C[C@@](O)(C(=O)CO)C[C@@H]3O[C@H]1C[C@H](N)[C@H](O)[C@H](C)O1,inactive,
O=CCc1ccccc1,inactive,
CN(C)C(=N)N=C(N)N,inactive,
Cc1[nH]c(=O)c(C#N)cc1-c1ccncc1,inactive,
CCC(C)CO (stereo not given),inactive,
Nc1ncn([C@@H]2O[C@H](CO)[C@@H](O)[C@H]2O)c(=O)n1,inactive,
CC(C)OB(OC(C)C)OC(C)C,inactive,
Cc1cccc(N(C)C(=S)Oc2ccc3ccccc3c2)c1,27.3 µM (active) and 26.6 µM (active),
CCCc1c(OCCCCc2nn[nH]n2)ccc(C(C)=O)c1O,inactive,
COC(=O)CCC(=O)OC,inactive,
O=Cc1ccccc1O,inactive,
CCC(C)OC(=O)c1ccc(O)cc1 (stereo not given),61.5 µM (active) and 54.5 µM (active),
c1ccncc1,inactive,
c1ccc2cc(Nc3ccc(Nc4ccc5ccccc5c4)cc3)ccc2c1,inactive,
Cc1cccc(C(=O)O)c1,inactive,
O=C(/C=C/C=C/c1ccc2c(c1)OCO2)N1CCCCC1,1.73 µM (active) and 3.86 µM (active),
CC(CCC(=O)O)(c1ccc(O)cc1)c1ccc(O)cc1,inactive,
COc1ccc(C(=O)CC(=O)c2ccc(C(C)(C)C)cc2)cc1,,4.07% [at 42.5 µM]
Cc1c(C(N)=O)cc([N+](=O)[O-])cc1[N+](=O)[O-],inactive,
